Pol iota inh: qHTS for Inhibitors of Polymerase Iota. DNA polymerase iota (Homo sapiens), Q9UNA4. Pol iota fluorescent replication assay, 10 min. Potency, µM (series often up to 115 µM), for inactives: at the top dose activity, negative = inhibition, hits mostly inhibitors. 390,000 tested, 1% active; note: potency is the fitted concentration of half-maximal effect
Target sequence (Q9UNA4 whole entry, looked up): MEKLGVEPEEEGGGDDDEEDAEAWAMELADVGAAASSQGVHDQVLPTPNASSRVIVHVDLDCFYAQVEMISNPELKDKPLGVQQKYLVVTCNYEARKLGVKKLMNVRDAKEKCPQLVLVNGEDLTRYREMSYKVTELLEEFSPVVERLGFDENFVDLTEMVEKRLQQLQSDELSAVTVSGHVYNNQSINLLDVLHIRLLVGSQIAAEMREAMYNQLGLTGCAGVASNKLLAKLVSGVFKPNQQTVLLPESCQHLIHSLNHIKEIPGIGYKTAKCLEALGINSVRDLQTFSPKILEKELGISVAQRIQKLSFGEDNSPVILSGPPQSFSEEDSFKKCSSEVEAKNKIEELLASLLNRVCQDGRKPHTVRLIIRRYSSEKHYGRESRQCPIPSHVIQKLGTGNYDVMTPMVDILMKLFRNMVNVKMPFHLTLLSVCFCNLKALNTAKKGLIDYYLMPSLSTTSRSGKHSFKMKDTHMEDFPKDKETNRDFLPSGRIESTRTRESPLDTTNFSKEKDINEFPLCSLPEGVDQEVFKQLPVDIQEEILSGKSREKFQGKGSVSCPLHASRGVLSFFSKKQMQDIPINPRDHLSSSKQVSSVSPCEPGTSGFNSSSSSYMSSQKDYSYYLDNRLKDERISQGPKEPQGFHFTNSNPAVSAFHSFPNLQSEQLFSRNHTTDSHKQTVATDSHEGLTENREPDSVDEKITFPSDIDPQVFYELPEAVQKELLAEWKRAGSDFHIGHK
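Fluorescent replication assay read twice, at 0 min and 10 min after adding 50 nM (final) substrate. Enzyme (10 nM) and compounds were first incubated 15 min at room temperature; enzyme-free buffer wells were negative controls.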
PI5P4Ka inh: qHTS for Inhibitors of phosphatidylinositol 5-phosphate 4-kinase (PI5P4K); Phosphatidylinositol 5-phosphate 4-kinase type-2 alpha (Homo sapiens), P48426; PI5P4Kalpha enzyme, ADP-Glo luminescence, 60 min; stronger effect = lower value; AID 652105, 2013; 330,000 tested, 1.2% active; max response, %; active = max response of -50% or lower; inconclusive = between -30% and -50%; inactive = -30% or higher; note: value at the top dose of about 77 µM; % is set by controls: 0 for no effect and ±100 for the full control effect
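Single end-point luminescence (ADP-Glo) quantified ADP from PI5P4Kalpha turnover; ATP 5 microM final, 1 h at RT, 0.1% CHAPS and 0.28 mM EGTA in HEPES pH 7.4.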
Pol kappa inh: qHTS for Inhibitors of Polymerase Kappa; DNA polymerase kappa (Homo sapiens), Q9UBT6; 400,000 tested, 0.53% active; AID 588579, 2011; Potency, µM (series often up to 107 µM), without a hit: at the top dose activity, negative = inhibition, usual class: inhibitors; purified Pol kappa, fluorescent DNA synthesis assay, 10 min; note: potency is the fitted concentration of half-maximal effect; % is set by controls: 0 for no effect and ±100 for the full control effect
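10 nM Pol kappa was preincubated with compounds for 15 min at room temperature. Reaction started with 50 nM (final) substrate. Fluorescence read kinetically at 0 and 10 min.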
Pol eta inh: qHTS for Inhibitors of Polymerase Eta; 390,000 tested, 1.2% active; recombinant Pol eta, fluorescent DNA replication assay; DNA polymerase eta (Homo sapiens), Q9Y253; Potency, µM (doses to about 114 µM), for the others: top-dose activity change, negative = inhibition, actives largely listed as inhibitors; note: potency is the fitted concentration of half-maximal effect; % is set by controls: 0 for no effect and ±100 for the full control effect
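Fluorescent replication assay: 50 nM final substrate added after a 15 min room-temperature compound preincubation with 10 nM enzyme. Signal taken at 0 min and again at 10 min.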
WRN inhibitor: qHTS for Inhibitors of WRN Helicase | Bifunctional 3'-5' exonuclease/ATP-dependent helicase WRN (Homo sapiens), Q14191 | WRN helicase unwinding, fluorescent forked duplex, kinetic | Potency, µM (titrated, usually from 114 µM), for the others: at the top dose activity change, negative = inhibition, most hits filed as inhibitors | 360,000 tested, 0.46% active | AID 651768, 2012; note: potency is the fitted concentration of half-maximal effect; % is set by controls: 0 for no effect and ±100 for the full control effect; nearly all actives have a fitted effect of over 55% in size
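Enzyme (20 nM final) and test compound sit together 15 min at room temperature before substrate addition. Substrate is a single-forked duplex oligonucleotide (100 nM) labelled with fluorophore and quencher, with 2 mM ATP; helicase unwinding raises red fluorescence, read kinetically.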
POLB inh: qHTS Assay for Inhibitors of DNA Polymerase Beta | P06746 | Pol beta primer extension/strand displacement, fluorescence kinetic | Potency, µM (series often up to 114 µM), for the others: at the top dose activity change, negative = inhibition, actives largely listed as inhibitors | 340,000 tested, 1.3% active | AID 485314, 2010; note: potency is the fitted concentration of half-maximal effect; % is set by controls: 0 for no effect and ±100 for the full control effect
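Curves were derived by four-parameter Hill fits of normalized qHTS data. The kinetic fluorescent primer-extension read was taken at 0 and 10 min after 50 nM substrate, following a 15 min room-temperature preincubation of 10 nM enzyme with compounds.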
Active calls of the source: *; ? = inconclusive; nt = no result given; ! = repeats disagree; [ ] = dose if it differs, or a comment. Shown are actives, neighbours in structure and some others; about 2.8% of the full set was active somewhere. Unless noted, calls come from the whole dose curve; as a rule, active = well fitted curve in the direction sought with a large enough effect; inconclusive = small, poorly fitted or top-dose-only effect, or another doubt; inactive = no such curve, though single readings can be large; an effect the other way counts as inactive or inconclusive.

SMILES | Pol iota inh | PI5P4Ka inh | Pol kappa inh | Pol eta inh | WRN inhibitor | POLB inh
Cc1ccc(NC(=O)Nc2nc3ccc(S(C)(=O)=O)cc3s2)cc1 | 23% | -12 | -3% | 79µM* | -6%[11.6 µM] | nt
CC[n+]1c(/C=C/N(C)c2ccccc2)n(-c2ccccc2)c2ccc(-c3nc4ccccc4s3)cc21 | 136% | ? | 21µM* | ? | ? | -20%
COc1ccc(NC(=S)Nc2ccc3nsnc3c2)cc1 | 3.5µM* | -19 | 0% | 7.1µM* | ? | 0%
CCOC(=O)CC(=O)CSc1nc2ccsc2c(=O)n1Cc1ccccc1 | -29% | nt | -6%[60.1 µM] | -10% | nt | -2%
O=C(O)c1ccc(N/N=C/c2cc3cc4c(cc3nc2Cl)OCCO4)cc1 | ? | -17 | -28% | 45µM* | -25% | -12%
Cc1c(OCC(=O)N[C@@H](Cc2c[nH]c3ccccc23)C(=O)O)ccc2c1oc(=O)c1ccccc12 | 32% | -10 | -13% | 79µM* | -6%[11.6 µM] | -11%
CCC(=O)OCCNc1cc(Sc2nc3ccccc3[nH]2)c2nonc2c1[N+](=O)[O-] | ? | -56* | -23% | ? | ? | -16%
COc1cc2c(cc1OC)C(C)N(C(=O)CCc1c[nH]c3ccccc13)CC2 (stereo not drawn) | 19% | 2 | 0% | -19% | -4% | -6%
CN(C)c1cc2c3ccccc3ccc2c2ccccc12 | 14% | nt | -3% | nt | nt | nt
C#Cc1ccc([C@@H]2C=C(C(=O)N3CCN(Cc4ccc5c(c4)OCO5)CC3)O[C@H](OCCCCO)C2)cc1 | ? | -16 | -4% | -5% | -16%[11.6 µM] | -26%
CC(C)=CCC/C(C)=C/CC/C(C)=C/CSc1ccccc1C(=O)O | 25µM* | nt | nt | 32µM* | nt | ?
CCn1cc(C(=O)NC(=S)Nc2ccccc2[N+](=O)[O-])cn1 | 15% | -22 | 7% | -8% | -10% | ?
Cc1ccc(Cc2cnc(N3C(=N)SC(c4ccccc4)C3=O)s2)cc1 (stereo not drawn) | ? | -73* | ? | -9% | ? | ?
Cc1nc2ccn(Cc3cccs3)c(=O)c2cc1C(=O)NCc1ccc(Br)cc1 | ? | nt | -1% | -2% | nt | -12%
COc1cc(/C=N/Nc2ccc(C(=O)O)cc2)ccc1O | ? | -19 | 11%[60.1 µM] | 22µM* | -13%[57.1 µM] | 25µM*
COc1cc(/C=C2/SC(=Nc3ccc(O)cc3)NC2=O)cc(OC)c1O | ? | -51* | -28% | 3% | -15% | -22%
COc1ccc(-c2nc(SCC(=O)Nc3ccc4c(c3)OCCO4)c(-c3ccc(F)cc3)[nH]2)cc1 | ? | nt | -26% | -17% | nt | 40µM*
Oc1cc(Nc2cccnc2)cc2cccnc12 | 26% | nt | -11% | -18% | nt | nt
O=C(CSc1nc2nc(-c3cccs3)cc(C(F)(F)F)c2c(=O)[nH]1)Nc1ccc(F)c(F)c1 | ? | -1 | ? | 32µM* | ? | 28µM*
Cc1c(C=Nc2ccc(S(=O)(=O)N(C)C)cc2)c(O)[nH]c(=O)c1C#N | 185% | -90* | -8% | -3% | -32% | nt
O=C1NC(c2ccccc2)=N/C1=C/c1ccco1 | 5% | -5 | ? | -14% | -27% | 28µM*
O=C(c1ccccc1Cl)N1c2ncnn2C2(CCCCC2)[C@@H]2CCCC[C@@H]21 | 5% | nt | -7% | -16% | nt | 4%
O=C(O)c1ccc(/C=N/Nc2ccc(S(=O)(=O)N3CCCC3)cc2[N+](=O)[O-])cc1 | -2% | -11 | -9% | 0% | 1% | 0%
CCOC(=O)C1CCCC12Nc1cccc3cccc(c13)N2 (stereo not drawn) | ? | 2 | 5% | -30% | 3% | nt
CCN(CCCNC(=O)c1ccc(Sc2ccc(F)cc2)c(NC(C)=O)c1)c1ccccc1 | 5% | nt | -10%[60.1 µM] | -14% | nt | -9%
Cc1ccc(-n2c(O)c(C=Nc3ccccc3-c3n[nH]c(=S)[nH]c3=O)c3ccccc3c2=O)c(C)c1 | 45µM* | -20 | ? | ? | 0% | 89µM*
